From PubChem BioAssay
HTR5A inv ctr: inverse agonist of human HTR5A in OPRM1-OPRD1 counter-screen. hit rate 0.083% among 340,000. HTR5A cell line, luminescence, inverse agonism. AID 504634. inhibition, % at 9.3 µM. P47898; in the data active means inhibition mostly above about 23%, no sharp cut-off; inactive means mostly below about 18%;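 further: 0% = cells with DMSO and 100% = no-cell wells with DMSO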
HTR5A ag: activates human HTR5A in OPRM1-OPRD1 agonist counter-screen | hit rate 0.61% among 340,000 | P47898 | AID 504692 | HTR5A agonist assay, luminescence, cell-based | activation, % at 9.3 µM; in the data active means activation mostly above about 9.5%, no sharp cut-off; inactive means mostly below about 7.6%;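 further: 0% = cells with vehicle only and 100% = reference agonist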
OPRM1-OPRD1 inv: inverse agonist of human OPRM1-OPRD1 heterodimerization. AID 504357. hit rate 0.21% among 340,000. cell-based MOR-DOR heterodimer luminescence, inverse agonism. P35372+P41143. inhibition, % at 9.3 µM; in the data active means inhibition above about 22%, passing the limit was not always enough;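 further: 0% = cells with DMSO and 100% = wells without cells with DMSO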
MOR-DOR ag-1: agonists of human mu-delta opioid receptor heterodimerization. P35372+P41143. cells, OPRM1-OPRD1 heterodimerization, luminescence. activation, % at 9.3 µM. hit rate 0.3% among 340,000. AID 504326;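 further: 0% = vehicle-treated cells and 100% = reference agonist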
MOR-DOR ag-2: counter-screen for HTR5A agonists: OPRM1-OPRD1 heterodimerization agonism; activation, % at 9.3 µM; shares compounds with HTR5A ag; U2OS counter-screen cells, complementation luminescence, 3 h; hit rate 13% among 800; AID 504913
HTR5A ag conf: confirmation of human HTR5A agonists; shares compounds with HTR5A ag; activation, % at 9.3 µM; HTR5A agonist cell assay, luminescence; AID 504915; hit rate 17% among 800; in the data active means activation above about 17%;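 further: 0% = cells with vehicle only and 100% = full reference agonist response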
Starred values were filed as active, the others as inactive; · = no result shown. Sampled rows, rich in hits. Any-hit rate of the full collection: about 1.1%. Unless noted, no stated cut-off is given here; in the data, active means activation above about 18%; inactive means the rest.

SMILES | HTR5A inv ctr | HTR5A ag | OPRM1-OPRD1 inv | MOR-DOR ag-1 | MOR-DOR ag-2 | HTR5A ag conf
C/C(=N\NC(=O)CNc1ccccc1)c1ccccc1 | -49 | 18* | 3 | -1 | 0 | 0
COc1ccccc1N1CCN(C(=O)c2sc3ncnc(N4CCN(c5ccccn5)CC4)c3c2C)CC1 | -3 | 1 | 1 | 0 | · | ·
Cc1ccc(N(CC(=O)Nc2c(C)n(C)n(-c3ccccc3)c2=O)S(C)(=O)=O)c(C)c1 | 5 | 2 | 0 | 0 | · | ·
Fc1ccc(C(c2nnnn2C2CCCC2)N2CCN(Cc3ccccc3)CC2)cc1 (centres undefined) | -40 | 18* | 3 | -1 | 6 | 1
Cc1ccc(N2CCN(C(=S)c3ccc(-c4cccc([N+](=O)[O-])c4)o3)CC2)cc1 | 5 | -2 | 11 | -2 | · | ·
COC(=O)c1cc(-c2c[nH]c3ccccc23)n[nH]1 | -160 | 30* | 7 | -2 | 10 | 0
CC(=O)c1cccc(CN2CCN(C3CCCCC3)C(CCO)C2)c1 (centres undefined) | 20 | -3 | 11 | -2 | · | ·
O=C(CCCn1c(SCC(=O)c2ccc(Cl)cc2)nc2ccccc2c1=O)NCc1ccco1 | 5 | 0 | 8 | -2 | · | ·
COc1ccc(C(=O)NC2(C(F)(F)F)NC(=O)N(CCCc3ccccc3)C2=O)cc1OC (centres undefined) | -19 | 8 | 2 | 0 | · | ·
O=c1[nH]c2ccccc2cc1-c1nnn(-c2ccc(Cl)c(Cl)c2)n1 | -61 | 18* | 21 | -4 | 2 | -3
O=C(c1ccc(Cl)c(S(=O)(=O)N2CCOCC2)c1)N1CCN(c2ccccn2)CC1 | -8 | -1 | 14 | -4 | · | ·
N#Cc1c(N)nc(SCC(=O)C23CC4CC(CC(C4)C2)C3)c(C#N)c1-c1ccc(Cl)cc1 | -18 | 7 | 0 | 0 | · | ·
CC1CN(c2ccccc2)CCN1C(=O)c1cc(COc2c(F)cccc2F)on1 (centres undefined) | 4 | 14* | 9 | -2 | 0 | 87*
COc1ccccc1NC(=O)CCN1CCN(Cc2ccccc2)CC1 | -54 | 21* | -6 | 1 | 2 | 4
O=C(O/N=C(\c1ccccc1)c1ccccn1)c1cccc2ccccc12 | -97 | 39* | -9 | 2 | 133* | 4
CCn1cc(C(=O)NC(=S)Nc2ccccc2Br)cn1 | 10 | -4 | -2 | 1 | · | ·
Cc1cc2c(cc1S(=O)(=O)NCc1ccccc1Cl)OCCN2C | 9 | -3 | 1 | 0 | · | ·
CCOc1ccc(CNC(=O)NS(=O)(=O)c2ccc(OC)cc2)cc1 | -50 | 15* | -5 | 1 | 23* | 4
COc1ccc(CN2CCN(C(=O)c3ccc(CNS(=O)(=O)c4ccc(C)cc4)cc3)CC2)c(OC)c1OC | -11 | -1 | 11 | -2 | · | ·
Nc1ccc(C(=O)NN2C(=O)[C@H](Cl)C2c2ccc(Cl)cc2)cc1 (some centres undefined) | -4 | 1 | 7 | -1 | · | ·
CN(CC(=O)Nc1ccc(F)c(F)c1)S(=O)(=O)c1cccc2cccnc12 | 4 | -1 | 2 | 0 | · | ·
OCC[C@H]1C[C@@H](O)[C@H](O)[C@]2(OCCc3ccccc32)O1 | -15 | 5 | 8 | -1 | · | ·
CCCN1C(=O)C(=O)c2cc(C)ccc21 | 25 | 2 | 16 | -4 | · | ·
CC1(C)N=C(N)N=C(N)N1CCCCc1ccccc1 | -5 | 1 | 15 | -3 | · | ·
COc1cc(C#Cc2c(-c3cncn3C)n(C)c3ccc(-c4ccc(CN5CCOCC5)cc4)cc23)cc(OC)c1 | -27 | 16* | -11 | 2 | 20* | 4
SMILES | HTR5A inv ctr | HTR5A ag | OPRM1-OPRD1 inv | MOR-DOR ag-1 | MOR-DOR ag-2 | HTR5A ag conf
O=C(OCC12CC3CC(CC(C3)C1)C2)c1ccc(NCc2cc(O)ccc2O)cc1 | -67 | 17* | -54 | 11 | 44* | 4
Cc1ccc(-c2noc(CN3CCN(c4ccccc4F)CC3)n2)cc1 | -55 | 20* | -9 | 2 | -4 | -4
C[C@@H](NC(=O)c1nc[nH]c1C(=O)NCC(=O)OCc1ccccc1)c1ccccc1 | -64 | 24* | -4 | 1 | 3 | 2
CCOc1cccc(N2CCN(CCNC(=O)Nc3ccc(C)cc3)CC2)c1C | -52 | 15* | -8 | 2 | 6 | 20*
CCOc1ccccc1N1CCN(C(=O)NCc2ccc(Cl)cc2)CC1 | 12 | 2 | -9 | 1 | · | ·
CCOC(=O)[C@@H]1[C@H]2COc3cc(OC)ccc3[C@@H]2N2C(=O)N(c3cccc(C)c3)C(=O)[C@]12C | 1 | -3 | 9 | -2 | · | ·
Cc1ccccc1-c1cc(C(=O)Nc2sc(C)c(C)c2C(N)=O)c2ccccc2n1 | -45 | 17* | 5 | -1 | 5 | -2
O=C1c2ccccc2C(=O)N1CCOc1ccccc1Cl | -5 | -2 | 12 | -2 | · | ·
COc1cccc(Nc2nc(N)nc(CCl)n2)c1 | -1 | 2 | 7 | -1 | · | ·
COc1ccc(-c2nc(C#N)c(N3CCc4ccccc4C3)o2)cc1OC | -42 | 18* | 9 | -2 | 0 | 1
O=C1c2cccc3c(O)ccc(c23)C(=O)N1Cc1ccccc1 | -6 | 17* | -39 | 9 | 20* | 1
COc1cc(C(=O)OCC(=O)c2ccc(S(=O)(=O)N3CCCCC3)cc2)cc(OC)c1OC | 1 | -3 | 31 | -8 | · | ·
Cn1cccc1C(=O)NC(=O)COC(=O)CNS(=O)(=O)c1ccc(Br)cc1 | -49 | 17* | 8 | -2 | 17 | 13
CN(C)CCCNC(=O)N1c2ccccc2C=Cc2ccccc21 | -38 | -1 | 4 | -1 | · | ·
O=S(=O)(c1cccc(NC(=S)N2CCN(c3cccc(Cl)c3)CC2)c1)C(F)F | -43 | 15* | -92 | 13 | 31* | 2
COC(=O)c1ccc(-c2cc(C(=O)O)c3cc4c(cc3n2)OCCO4)cc1 | -44 | 17* | 10 | -2 | 1 | 2
O=C(CSc1ccccc1F)NNC(=O)c1ccncc1 | 4 | -2 | 12 | -3 | · | ·
COc1cccc(NC(=O)COc2cccc3c2CCNC3=O)c1 | 0 | -1 | 19 | -3 | · | ·
CCOC(=O)/C(C#N)=C/Nc1ccccc1OC | 0 | 17* | -5 | 1 | 4 | -2
CC(=O)C1=C(C)NC(C)=C(C(C)=O)C1c1ccc(-c2ccccc2Cl)o1 | -56 | 23* | 4 | -1 | 1 | 2
COc1ccc(C(CCN(Cc2ccc(OC)c(OC)c2)C(C)=O)c2ccccc2)cc1 (centres undefined) | 10 | -4 | 8 | -1 | · | ·
Cc1cc(S(=O)(=O)Nc2ccc(C(=O)NCc3cccnc3)cc2)ccc1F | -6 | 2 | 1 | 0 | · | ·
O=C(c1cc(S(=O)(=O)N2CCOCC2)ccc1F)N(CCc1ccccc1)Cc1ccccc1 | -3 | -1 | -4 | 1 | · | ·
O=C(Nc1ccc(N2CCN(C(=O)c3cccs3)CC2)cc1)c1ccc(Br)o1 | -41 | 16* | 0 | 0 | 5 | 0
